Inconclusive results are not listed. A call without a number means that no potency is given here. Activity calls are given as the source filed them. Calls come from the whole dose curve; as a rule, active = well fitted inhibition curve with a large enough effect; inconclusive = small, poorly fitted or top-dose-only effect; inactive = flat fitted curve, though single readings scatter.
Experiments:
Assay in all cases: qHTS profiling for inhibitors of Plasmodium falciparum proliferation (AID 504749); note: nearly all actives have a fitted effect of over 60% in size
Conditions in all cases: P. falciparum in erythrocytes, SYBR Green DNA, 72 h; series mostly up to 28.7 µM
CP237 = system: CP237
Outline: (§1)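 Infected RBCs, 0.3% parasitemia/2.5% Hct final; cpd 72 h, 37 C, 5% CO2; lysis buffer with saponin/triton/SYBR Green I, o/n RT dark; FI 485/535; norm. to artemisinin (0.29 uM) and DMSO.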

CP247 = system: CP247
Outline: as §1

CP250 = system: CP250
Outline: as §1

CP262 = system: CP262
Outline: as §1

CP265 = system: CP265
Outline: as §1

CP266 = system: CP266
Outline: as §1

CP315 = system: CP315
Outline: as §1

CP217 = system: CP217
Outline: as §1

CP238 = system: CP238
Outline: as §1

CP252 = system: CP252
Outline: as §1

CP256 = system: CP256
Outline: as §1

CP260 = system: CP260
Outline: as §1

CP268 = system: CP268
Outline: as §1

CP269 = system: CP269
Outline: as §1

CP286 = system: CP286
Outline: as §1

CP291 = system: CP291
Outline: as §1

CP297 = system: CP297
Outline: as §1

CP305 = system: CP305
Outline: as §1

CP325 = system: CP325
Outline: as §1

CP329 = system: CP329
Outline: as §1
Potency is the fitted concentration of half-maximal effect.

Row | Structure (SMILES) | Potency (CP237) | Potency (CP247) | Potency (CP250) | Potency (CP262) | Potency (CP265) | Potency (CP266) | Potency (CP315) | Potency (CP217) | Potency (CP238) | Potency (CP252) | Potency (CP256) | Potency (CP260) | Potency (CP268) | Potency (CP269) | Potency (CP286) | Potency (CP291) | Potency (CP297) | Potency (CP305) | Potency (CP325) | Potency (CP329)
1 | CCN(CC)CCNC(C(=O)OCCC(C)C)c1ccccc1 (centres undefined) | 3.16 µM (active) | inactive | inactive | inactive | 8.91 µM (active) | inactive | inactive |  |  |  |  |  |  |  |  |  |  |  |  | 
2 | CC(=O)NC(Cc1ccccc1)C(=O)O (centres undefined) | inactive |  | inactive | inactive | inactive | inactive | inactive | inactive | inactive | inactive | inactive | inactive | inactive | inactive | inactive | inactive | inactive | inactive | inactive | inactive
3 | Oc1ccc(C(O)CNCCCCCCNCC(O)c2ccc(O)c(O)c2)cc1O (centres undefined) |  | 11.2 µM (active) |  | inactive |  |  |  |  |  |  |  | 7.94 µM (active) |  |  | 7.08 µM (active) |  |  |  |  | 
4 | Cc1cc(O)cc2c1O[C@](C)(CCC[C@H](C)CCC[C@H](C)CCCC(C)C)CC2 |  | inactive | inactive | inactive | inactive | inactive | inactive | inactive | inactive | inactive | inactive | inactive | inactive | inactive | inactive | inactive | inactive | inactive | inactive | inactive
5 | COc1ccc2[nH]c(S(=O)Cc3ncc(C)c(OC)c3C)nc2n1 (centres undefined) |  | 11.2 µM (active) |  | inactive |  |  | inactive |  |  |  |  |  | inactive | inactive |  | inactive |  | inactive | inactive | inactive
6 | O=C(O)[C@@H]1CSCN1 | inactive |  | inactive | inactive | inactive |  | inactive | inactive | inactive | inactive | inactive | inactive | inactive | inactive | inactive | inactive | inactive | inactive | inactive | inactive
7 | CCCc1c(OCCCCc2nn[nH]n2)ccc(C(C)=O)c1O | inactive |  | inactive | inactive | inactive | inactive |  | inactive | inactive | inactive | inactive |  | inactive | inactive | inactive | inactive | inactive | inactive | inactive | inactive
8 | COCCOC(=O)C1=C(C)NC(C)=C(C(=O)OC/C=C/c2ccccc2)C1c1cccc([N+](=O)[O-])c1 (centres undefined) |  |  |  |  |  | inactive |  |  |  |  |  |  |  |  |  |  |  |  |  | 
9 | C[C@]12C[C@H](O)[C@H]3[C@@H](CCC4=CC(=O)CC[C@@]43C)[C@@H]1CC[C@@H]2C(=O)CO | inactive |  |  | inactive |  | inactive | inactive |  |  |  |  | inactive | inactive | inactive | inactive | inactive | inactive | inactive | inactive | inactive
10 | CSc1ccc2c(c1)C(N1CCN(C)CC1)Cc1ccccc1S2 (centres undefined) |  |  | inactive | inactive | inactive | inactive | inactive |  |  |  | inactive | 10 µM (active) |  |  |  |  |  |  |  | 
